# Data from patent US20030059769, “High affinity nucleic acid ligands to lectins” (published 2003).
# Molecular target: T1, L-selectin (LS-Rg) (Homo sapiens, UniProt P14151 P14151:39-332)
# T1 sequence: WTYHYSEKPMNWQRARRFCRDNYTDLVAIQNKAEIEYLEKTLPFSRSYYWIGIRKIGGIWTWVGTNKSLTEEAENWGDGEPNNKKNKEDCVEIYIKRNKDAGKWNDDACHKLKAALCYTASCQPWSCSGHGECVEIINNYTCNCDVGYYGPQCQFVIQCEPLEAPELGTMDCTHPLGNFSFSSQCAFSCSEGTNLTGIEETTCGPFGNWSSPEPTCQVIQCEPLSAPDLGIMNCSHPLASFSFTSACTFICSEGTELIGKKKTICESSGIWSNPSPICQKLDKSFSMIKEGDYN
# Assay: filter; 26-nt hairpin truncate
# Conditions: tags: human IgG2 Fc fusion, chain copies: dimer, label: 32P; ssDNA
row,Sequence,binding signal
1,GCGTTACAAGGTGCTAAACGTAACGT,100 fold weaker than LD227
2,CCAGTACAAGGTGCTAAACGTAATGG,20 fold weaker than LD201
